This note sets out measurements from article PMC4336329 (PLoS ONE, 2015).

Hit rate of the full screen: of about 310,000 compounds, about 2,200 (0.71%) showed an effect of 50% or more. Effects have a minus sign here. Many of the other results were omitted from the sample, so strong results are more common in it than they were.

The target of the experiment is human ether-à-go-go-related gene (hERG) potassium channel (human, UniProt Q12809). As to the kind of experiment: primary screen, population patch clamp on CHO cells stably expressing hERG; higher = less effect of the substance.
Sequence of human ether-à-go-go-related gene (hERG) potassium channel (Q12809 whole entry, looked up): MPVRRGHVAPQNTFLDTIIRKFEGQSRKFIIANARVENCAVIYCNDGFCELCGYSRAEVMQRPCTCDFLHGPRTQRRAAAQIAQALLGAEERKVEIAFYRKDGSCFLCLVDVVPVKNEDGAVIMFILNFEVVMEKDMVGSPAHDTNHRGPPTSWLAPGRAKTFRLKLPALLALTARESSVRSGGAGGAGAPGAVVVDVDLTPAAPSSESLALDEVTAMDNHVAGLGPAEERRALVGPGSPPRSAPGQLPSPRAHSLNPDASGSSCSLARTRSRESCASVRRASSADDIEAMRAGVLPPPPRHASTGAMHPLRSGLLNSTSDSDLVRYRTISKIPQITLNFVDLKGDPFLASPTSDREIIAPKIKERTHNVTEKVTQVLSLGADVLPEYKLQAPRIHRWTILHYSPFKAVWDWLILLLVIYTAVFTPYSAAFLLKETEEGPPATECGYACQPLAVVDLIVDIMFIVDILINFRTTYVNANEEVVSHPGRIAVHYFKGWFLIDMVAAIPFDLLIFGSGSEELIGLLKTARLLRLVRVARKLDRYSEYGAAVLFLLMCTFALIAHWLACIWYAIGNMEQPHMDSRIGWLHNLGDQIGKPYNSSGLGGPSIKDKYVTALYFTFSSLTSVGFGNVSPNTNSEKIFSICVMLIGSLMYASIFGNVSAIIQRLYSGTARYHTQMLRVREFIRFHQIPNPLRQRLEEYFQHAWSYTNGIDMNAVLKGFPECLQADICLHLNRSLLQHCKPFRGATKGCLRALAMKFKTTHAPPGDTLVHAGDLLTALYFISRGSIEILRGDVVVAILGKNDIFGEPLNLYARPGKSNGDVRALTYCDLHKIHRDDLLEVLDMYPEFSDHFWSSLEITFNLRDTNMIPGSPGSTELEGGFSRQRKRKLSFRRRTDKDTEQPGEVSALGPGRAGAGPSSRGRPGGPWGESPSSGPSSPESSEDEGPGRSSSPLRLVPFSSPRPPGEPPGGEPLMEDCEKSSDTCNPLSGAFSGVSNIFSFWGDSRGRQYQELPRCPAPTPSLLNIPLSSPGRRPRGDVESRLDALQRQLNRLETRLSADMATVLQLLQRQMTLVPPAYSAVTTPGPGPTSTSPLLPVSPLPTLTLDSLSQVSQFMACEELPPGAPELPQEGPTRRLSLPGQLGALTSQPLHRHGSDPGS
Turning to `CC(=O)Nc1ncc(Cc2cccc(Cl)c2)s1`, the “hERG current change (%, negative = inhibition) at 1uM” value is on record as 9.23%.
With `CCCNCc1cc(Br)ccc1OCC(=O)NCCc1ccccc1`, the “hERG current change (%, negative = inhibition) at 1uM” value turned out to be -10.7%.
Turning to `CC(C)c1ccc(C(N)=S)cc1`, the “hERG current change (%, negative = inhibition) at 1uM” value is on record as 7.86%.
With `COc1cccc(NC(=O)CCN2CCC(C(N)=O)CC2)c1`, the “hERG current change (%, negative = inhibition) at 1uM” value was 16.9%.
As to `CC1CC(c2ccccc2)n2nc(NC(=O)CCc3ccccc3)nc2N1` (stereo not drawn), the “hERG current change (%, negative = inhibition) at 1uM” value came to -1.41%.
For `CCOC(=O)C1(CCc2ccccc2)CCN(Cc2ccccn2)CC1`, the “hERG current change (%, negative = inhibition) at 1uM” value is -57.1%.
Turning to `O=C1CC(c2ccc(Cl)cc2)CC(O)=C1C=NCCO` (stereo not drawn), the “hERG current change (%, negative = inhibition) at 1uM” value is reported as 10.6%.
Turning to `CC(=O)Nc1ccc(CN2CCCC(C(=O)c3cccc(C(F)(F)F)c3)C2)cc1` (stereo not drawn), the “hERG current change (%, negative = inhibition) at 1uM” value is listed as 7.86%.
Turning to `CCn1c(/C=C/Nc2ccccc2)[n+](CC)c2ccc(C(=O)OCC(F)(F)F)cc21.[I-]`, the “hERG current change (%, negative = inhibition) at 1uM” value was -90.5%.
As for `O=C(Nc1ccc(F)c(Cl)c1)Nn1cnnc1`, the figure is 0.762%.
For `CN(C)S(=O)(=O)N1CCN(c2ccc(Cl)cc2)CC1`, the “hERG current change (%, negative = inhibition) at 1uM” value came out at 5.65%.
With `O=C(CCn1c(=O)[nH]c2ccccc2c1=O)NCCCN1CCN(c2cccc(Cl)c2)CC1`, the “hERG current change (%, negative = inhibition) at 1uM” value is -30%.
Regarding `O=C(CC1CCCCC1)NCc1ccco1`, the “hERG current change (%, negative = inhibition) at 1uM” value worked out at 7.39%.
Consider `CC(NC(=O)c1cccc(S(=O)(=O)N(C)C)c1)c1nc2ccccc2[nH]1` (stereo not drawn), for which the “hERG current change (%, negative = inhibition) at 1uM” value came out at 9.08%.
For the molecule `CCOc1ccc(N2CC(=O)N/C2=N\c2nc(C)cc(C)n2)cc1`, the “hERG current change (%, negative = inhibition) at 1uM” value was found to be -2.01%.
The figure for `O=C(c1cc2ccccc2oc1=O)N1CCN(CCc2ccccc2)CC1` is -60.4%; for `O=c1cc(CO)oc(CN2CCCC2)c1O` it is -2.54%; for `CCCCn1c(=N)n(CC(O)c2ccccc2)c2ccccc21.Cl` (stereo not drawn) it is -36.7%.
Take `CC(C)OCP(=O)(c1ccccc1)c1ccccc1`: the “hERG current change (%, negative = inhibition) at 1uM” value is reported as 6.74%.
As for `Cc1cc(N2CCN(c3ccccc3)CC2)nc(-n2nc(C)cc2C)n1`, the figure is -51%.
For `O=C(N/N=C\c1cccnc1)c1cc(-c2ccc(Cl)s2)[nH]n1`, the “hERG current change (%, negative = inhibition) at 1uM” value is 8.22%.
As for `CCOc1ccc(CCNC(=O)CCc2nnc3ccc(N4CCOCC4)nn23)cc1OCC`, the “hERG current change (%, negative = inhibition) at 1uM” value is recorded as 7.73%.
Consider `O=C(CCCCCn1c(=O)[nH]c2ccccc2c1=O)NCCCN1CCN(c2ccccc2F)CC1`, for which the “hERG current change (%, negative = inhibition) at 1uM” value was -84.6%.
With `C/C(=N\OC(=O)c1ccc(Cl)cc1)c1nccs1`, the “hERG current change (%, negative = inhibition) at 1uM” value was 9.4%.
As for `CCCCn1c(N)c(N(CCC(C)C)C(=O)C2=COCCO2)c(=O)[nH]c1=O`, the figure is 5.25%; as for `O=C(Oc1ccc2ccc(=O)oc2c1)c1ccco1`, -53.7%; as for `CN(C)S(=O)(=O)N1CCC(Oc2cccc(C(=O)N3CCSCC3)c2)CC1`, 4.68%.
Consider `COc1ccc(C(=O)NCCCSC)cc1OC1CCN(C(C)C)CC1`, for which the “hERG current change (%, negative = inhibition) at 1uM” value is given as 13.4%.
The figure for `CCN(CC)C(=O)Oc1cc(=O)n(C)c2ccccc12` is 6.19%.
As for `COc1ccc(CCNC(=O)c2ccc3c(=O)n(Cc4ccco4)c(=S)[nH]c3c2)cc1OC`, the figure is 13.6%; as for `CC(=O)Nc1ccc(NC(=O)C(C)OC(=O)CCC(=O)c2ccc(F)cc2)cc1` (stereo not drawn), 8.41%.
For `O=C(Cc1coc2cc3c(cc12)CCC3)NCC1(N2CCCCC2)CCCCC1`, the “hERG current change (%, negative = inhibition) at 1uM” value is -59.2%.
As for `O=C(C[n+]1cc(-c2ccc(Cl)cc2)n2c1CCCCC2)c1ccccc1.[Br-]`, the figure is -2.53%; as for `CCCc1[nH]n(-c2nc3ccccc3s2)c(=O)c1C=NCCCN(CC)CC`, -57.6%.
In the case of `CN(C)C=Nc1nonc1-c1ccc(Cl)cc1`, the “hERG current change (%, negative = inhibition) at 1uM” value was found to be 11.2%.
As to `Cl.NCCCCC(=O)O`, the “hERG current change (%, negative = inhibition) at 1uM” value is reported as 11.5%.
As to `COc1ccc(NC(=S)N(CCCN2CCN(C)CC2)Cc2cccs2)cc1`, the “hERG current change (%, negative = inhibition) at 1uM” value is reported as -14%.
Turning to `Cc1ccc(-c2nc3cccnc3o2)cc1NC(=O)COc1ccc(C(C)(C)C)cc1`, the “hERG current change (%, negative = inhibition) at 1uM” value is reported as 7.31%.
For `Cc1oc(-c2cccc(F)c2)nc1CN1CCCCC1CCn1cccn1` (stereo not drawn), the “hERG current change (%, negative = inhibition) at 1uM” value is on record as -40.1%.
`OCC1(CCCc2ccccc2)CCN(C2CCSCC2)CC1`: the “hERG current change (%, negative = inhibition) at 1uM” value was -65.4%.
For `c1ccc(-c2noc(-c3cccs3)n2)nc1`, the “hERG current change (%, negative = inhibition) at 1uM” value was 7.74%.
`Cn1c(-c2cccc([N+](=O)[O-])c2)cnc1NCc1ccc(C#N)cc1.O=C(O)C(=O)O`: the “hERG current change (%, negative = inhibition) at 1uM” value is recorded as -56.4%.
For the molecule `O=C(Nc1ccc(N2CCN(C(=O)c3cccs3)CC2)cc1)c1ccco1`, the “hERG current change (%, negative = inhibition) at 1uM” value is on record as 17.4%.
For `COc1ccc(C(=O)NC2CCCCC2)cc1OC1CCN(C(C)C)CC1`, the “hERG current change (%, negative = inhibition) at 1uM” value is listed as -30.9%.
In the case of `COc1ccc(S(=O)(=O)N2N=C(c3cccc(NS(C)(=O)=O)c3)CC2c2ccco2)cc1` (stereo not drawn), the “hERG current change (%, negative = inhibition) at 1uM” value is 16.4%.
As for `COCCCn1c(=N)c(C(=O)NCC2CCCO2)cc2c(=O)n3cccc(C)c3nc21` (stereo not drawn), the figure is -74.8%; as for `Cc1cccc(OCCSCc2nc3ccccc3[nH]2)c1`, 12.1%.
Take `COc1ccc(NC(=O)CN2CCN(c3ccc(F)cc3)CC2)cc1Cl`: the “hERG current change (%, negative = inhibition) at 1uM” value is 13.2%.
The figure for `COc1cc(NC(=O)C2CC(=O)N(Cc3ccco3)C2)cc(OC)c1` (stereo not drawn) is 2.39%; for `CCCCCCCCCCCCCCCC[N+](C)(C)CCN(Cc1ccc(OC)cc1)c1ncccn1.[Br-]` it is -61.5%.
Regarding `N=c1c(S(=O)(=O)c2ccc(Cl)cc2)cc2c(=O)n3ccccc3nc2n1C1CCCC1`, the “hERG current change (%, negative = inhibition) at 1uM” value is 13.9%.
With `Cc1ccc(N2C(=O)N(CC(=O)Nc3ccc(C)cc3C)C(=O)C2C)cc1` (stereo not drawn), the “hERG current change (%, negative = inhibition) at 1uM” value turned out to be 7.69%.
`COC/C=C/C1=CC2=CC(=O)C(C)(OC(=O)c3cnc4ccccc4n3)C(=O)C2=CN1C1CC1` (stereo not drawn): the “hERG current change (%, negative = inhibition) at 1uM” value came out at 9.57%.
As to `COc1ccc(S(=O)(=O)NCC(c2cccnc2)N2CCN(Cc3ccccc3)CC2)cc1C` (stereo not drawn), the “hERG current change (%, negative = inhibition) at 1uM” value is given as -65.5%.
Consider `COc1ccc(/C=N/NC(=O)c2cccnc2)cc1CN1CCN(c2ccc(F)cc2)CC1`, for which the “hERG current change (%, negative = inhibition) at 1uM” value was -0.578%.
`COc1ccc(C(=O)C2CCCN(Cc3cccc4c3OCO4)C2)cc1OC` (stereo not drawn): the “hERG current change (%, negative = inhibition) at 1uM” value stood at -29.3%.
In the case of `CN(C)C(=O)C12CCC(C)(C(=O)C1Br)C2(C)C` (stereo not drawn), the “hERG current change (%, negative = inhibition) at 1uM” value is listed as 14.5%.
Regarding `CCOC(=O)N1CCN(C(=O)C2CCCN(Cc3nc(-c4ccc(Cl)cc4)oc3C)C2)CC1` (stereo not drawn), the “hERG current change (%, negative = inhibition) at 1uM” value is given as -57.7%.
Consider `Cc1cccc2nc(-c3ccco3)c(Nc3ccc4c(c3)OCO4)n12`, for which the “hERG current change (%, negative = inhibition) at 1uM” value is 5.48%.
Take `Cc1ccc(/C=C2/SC(=Nc3ccc(F)cc3)NC2=O)s1`: the “hERG current change (%, negative = inhibition) at 1uM” value stood at 13%.
As to `O=C(/C=C/c1ccco1)Nc1cccc(S(=O)(=O)N2CCOCC2)c1`, the “hERG current change (%, negative = inhibition) at 1uM” value came to -5.85%.
For `CCOC(=O)C1(C)Oc2ccc(S(=O)(=O)CC)cc2NC1=O` (stereo not drawn), the “hERG current change (%, negative = inhibition) at 1uM” value is on record as 16.3%.
With `Cc1c(Cl)cccc1NC(=S)NNc1ncc(C(F)(F)F)cc1Cl`, the “hERG current change (%, negative = inhibition) at 1uM” value is recorded as 4.45%.
`CC1CN(c2ccc([N+](=O)[O-])c(N3CCCCC3)c2)CCN1` (stereo not drawn): the “hERG current change (%, negative = inhibition) at 1uM” value was determined as 8.07%.
As for `COc1cc(Nc2c3ccccc3nc3ccccc23)cc(OC)c1OC`, the figure is -32.7%; as for `O=C(N/C(=C\c1cccc([N+](=O)[O-])c1)C(=O)N1CCOCC1)c1cccc(Br)c1`, 7.37%; as for `CN1CCN(CC(O)COC(c2ccc(Cl)cc2)c2ccc(Cl)cc2)CC1.Cl` (stereo not drawn), -47.8%.
The figure for `COc1cccc2c1OCC(CN1CCN(Cc3ccccc3)C(CCO)C1)=C2` (stereo not drawn) is -4.17%.
Turning to `CCN(Cc1ccncc1)C(=O)c1cc(COc2c(C)cccc2C)on1`, the “hERG current change (%, negative = inhibition) at 1uM” value was -63.1%.
For `O=C(NC1CCCCC1)C1CCN(c2nnnn2-c2ccccc2)CC1`, the “hERG current change (%, negative = inhibition) at 1uM” value is 3.39%.
Take `Cc1ccc(S(=O)(=O)c2cc3c(=O)n4cccc(C)c4nc3n(C3CCCCC3)c2=N)cc1`: the “hERG current change (%, negative = inhibition) at 1uM” value is 8.4%.
The figure for `CCCN(CCC)CCCNC(=O)c1cn(-c2ccc(OC)cc2)c(=O)c2ccccc12` is 1.46%; for `CCc1cc(=O)oc2cc(C)cc(OC(C)C(=O)NCCCn3ccnc3)c12` (stereo not drawn) it is 2.72%; for `CC(C)n1c(N)c(C#N)c2ccc([N+](=O)[O-])cc2c1=O` it is -6.91%.
As to `CCN(CC)c1ccc(/C=C/c2ccc3ccc(OC)cc3[n+]2CC)cc1.[I-]`, the “hERG current change (%, negative = inhibition) at 1uM” value is recorded as -85%.
Turning to `Cn1c(CCN2CCOCC2)nc2cc(NS(=O)(=O)c3ccccc3)ccc21`, the “hERG current change (%, negative = inhibition) at 1uM” value is given as 6.09%.
For the molecule `CNC(=S)N1CCN(c2cccc(OC)c2)CC1`, the “hERG current change (%, negative = inhibition) at 1uM” value is listed as 7.07%.
For `C/C=C/c1ccc(OCCCCNCc2ccco2)c(OC)c1.O=C(O)C(=O)O`, the “hERG current change (%, negative = inhibition) at 1uM” value is given as -62.6%.
Regarding `OCC1(Cc2ccc(Cl)cc2)CCN(CCCc2ccccc2)CC1`, the “hERG current change (%, negative = inhibition) at 1uM” value was -83.6%.
`O=C(Cn1c(C(=O)N2CCN(C3CCCCC3)CC2)cc2sccc21)c1ccccc1`: the “hERG current change (%, negative = inhibition) at 1uM” value came to -47.5%.
As to `Cc1cc(NC(=O)c2ccccc2)n(-c2ccccc2)n1`, the “hERG current change (%, negative = inhibition) at 1uM” value was found to be 12.1%.
As to `CC(N=C1NS(=O)(=O)c2ccccc21)C(=O)OCC(=O)N(C)C1CCS(=O)(=O)C1` (stereo not drawn), the “hERG current change (%, negative = inhibition) at 1uM” value is given as -1.85%.
Take `CCCCCn1c(NC(=O)c2ccco2)c(C(=O)OCC)c2nc3ccccc3nc21`: the “hERG current change (%, negative = inhibition) at 1uM” value was -73.9%.
Regarding `O=C1N(Cc2cccc(Cl)c2)C[C@@H]2C[C@@H](c3cccn3-c3nccs3)N3CCC[C@@]123`, the “hERG current change (%, negative = inhibition) at 1uM” value turned out to be -19.2%.
Turning to `COc1ccc(NC(=O)CN2CCN(S(=O)(=O)c3ccc(Cl)cc3)CC2)cc1`, the “hERG current change (%, negative = inhibition) at 1uM” value was -64.1%.
Regarding `COc1ccc(NC(=S)N2CCN(c3ccc([N+](=O)[O-])cc3)CC2)cc1OC`, the “hERG current change (%, negative = inhibition) at 1uM” value was -82.2%.
With `CCOC(=O)c1cc(-c2ccc(Cl)cc2)nc2c1c(C)nn2CCC#N`, the “hERG current change (%, negative = inhibition) at 1uM” value is on record as 10.9%.
